PubChem BioAssay (EPA / NIEHS)
The source made the active and inactive calls. How the source made its calls: active means hit-call score of the fitted dose curve at least 0.9, where 1 is the maximum; inactive means score below 0.9.

Legend:
[1] = ATG_CRE_CIS: Attagene CIS-FACTORIAL HepG2 Assay for human cAMP Responsive Element (CRE) binding protein 3 (AID 2282926); details: HepG2 CRE cis-reporter, Attagene multiplexed mRNA; actives raise or lower the signal
Method in brief: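 We dosed HepG2 cells bearing multiple cis-promoter reporter units for 24 h and measured reporter mRNA by RT-PCR with capillary electrophoresis detection. Bidirectional concentration-response fitting used DMSO as negative control.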

[2] = molecular target: CCAAT/enhancer-binding protein beta (Homo sapiens) (UniProt P17676); test: ATG_C_EBP_CIS: Attagene CIS-FACTORIAL HepG2 Assay for human CCAAT/Enhancer Binding Protein (C/EBP) beta (AID 2282927); details: HepG2 Attagene cis-factorial transcription factor reporter; actives raise or lower the signal
Sequence of CCAAT/enhancer-binding protein beta (Homo sapiens) (P17676 whole entry, looked up): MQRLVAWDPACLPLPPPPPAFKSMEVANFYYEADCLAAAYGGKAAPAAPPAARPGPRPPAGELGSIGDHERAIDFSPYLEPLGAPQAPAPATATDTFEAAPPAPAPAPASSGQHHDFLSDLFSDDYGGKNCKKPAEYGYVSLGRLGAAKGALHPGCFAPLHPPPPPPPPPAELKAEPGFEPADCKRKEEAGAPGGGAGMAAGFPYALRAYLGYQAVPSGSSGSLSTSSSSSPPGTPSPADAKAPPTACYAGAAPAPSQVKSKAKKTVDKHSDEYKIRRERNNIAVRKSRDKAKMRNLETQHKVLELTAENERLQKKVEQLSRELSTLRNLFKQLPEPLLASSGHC
Method in brief: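 HepG2, transient MRTU transfection, 24 h treatment. RT-PCR plus CE fluorescence; DMSO negative control, bidirectional fit.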

[3] = ATG_CMV_CIS: Attagene CIS-FACTORIAL HepG2 Assay for human CMV (Internal Marker) (AID 2282928); details: HepG2 CMV promoter reporter, transcription factor profiling; actives raise or lower the signal;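 further: endpoint acts as a background internal control marker rather than a target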
Method in brief: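 Endogenous transcription factor activity read in HepG2 via transfected cis-promoter reporter units. After 24 h dosing, reporter mRNA measured by RT-PCR/capillary electrophoresis; gain or loss of signal fit relative to DMSO.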

[4] = ATG_DR4_LXR_CIS: Attagene CIS-FACTORIAL HepG2 Assay for human Liver X Receptor (LXR), DR4 submotif (AID 2282929); details: HepG2 Attagene DR4 cis-reporter, mRNA transcription; actives raise or lower the signal
Method in brief: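 DR4 cis-reporter in HepG2, 24 h exposure. Detection: RT-PCR, 6-FAM labelling, CE fragment analysis. Endpoint fitted bidirectionally, DMSO = baseline.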

[5] = molecular target: Aryl hydrocarbon receptor (Homo sapiens) (UniProt P35869); test: ATG_Ahr_CIS: Attagene CIS-FACTORIAL HepG2 Assay for human Aryl Hydrocarbon Receptor (Ahr) (AID 2282930); details: HepG2 AhR cis-factorial reporter transcription; actives raise or lower the signal
Sequence of Aryl hydrocarbon receptor (Homo sapiens) (P35869 whole entry, looked up): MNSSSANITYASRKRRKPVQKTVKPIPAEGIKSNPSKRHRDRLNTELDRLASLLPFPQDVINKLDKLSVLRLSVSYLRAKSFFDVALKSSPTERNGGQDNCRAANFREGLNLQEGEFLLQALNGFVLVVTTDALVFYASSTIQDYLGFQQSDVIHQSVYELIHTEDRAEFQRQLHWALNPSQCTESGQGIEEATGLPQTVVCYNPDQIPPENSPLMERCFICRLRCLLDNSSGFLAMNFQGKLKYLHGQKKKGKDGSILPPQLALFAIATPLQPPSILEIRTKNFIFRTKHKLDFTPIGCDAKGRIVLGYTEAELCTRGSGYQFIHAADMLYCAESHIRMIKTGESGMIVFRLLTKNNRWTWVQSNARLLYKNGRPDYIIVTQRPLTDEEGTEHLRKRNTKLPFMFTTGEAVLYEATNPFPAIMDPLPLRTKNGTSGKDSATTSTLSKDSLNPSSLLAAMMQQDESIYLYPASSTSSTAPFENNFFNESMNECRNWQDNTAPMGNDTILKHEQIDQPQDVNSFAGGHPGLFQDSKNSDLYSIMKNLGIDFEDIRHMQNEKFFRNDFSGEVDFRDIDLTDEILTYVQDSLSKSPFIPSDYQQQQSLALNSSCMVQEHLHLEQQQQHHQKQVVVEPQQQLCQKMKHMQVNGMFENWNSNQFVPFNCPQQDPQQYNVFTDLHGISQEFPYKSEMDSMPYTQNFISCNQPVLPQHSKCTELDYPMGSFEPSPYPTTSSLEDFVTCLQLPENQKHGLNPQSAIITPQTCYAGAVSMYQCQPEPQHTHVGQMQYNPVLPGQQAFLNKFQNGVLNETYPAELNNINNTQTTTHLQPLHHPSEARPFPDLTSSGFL
Method in brief: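 Endogenous factor activity is tracked through cis-promoter reporter units transfected into HepG2 cells. Transcript levels at 24 h are read by fluorescent RT-PCR and capillary electrophoresis, with activity in either direction scored relative to DMSO.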

[6] = ATG_AP_1_CIS: Attagene CIS-FACTORIAL HepG2 Assay for human Activator Protein 1 (AP-1) (AID 2282931); details: HepG2 Attagene cis-factorial AP-1 reporter mRNA; actives raise or lower the signal
Method in brief: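 Cis-regulated reporter units transiently expressed in HepG2 report endogenous transcription-factor activity. Signal: reporter mRNA at 24 h, via RT-PCR and fluorescent capillary electrophoresis. Endpoint derived by bidirectional fitting, DMSO as negative control.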

[7] = ATG_AP_2_CIS: Attagene CIS-FACTORIAL HepG2 Assay for human Activator Protein 2 (AP-2) (AID 2282932); details: HepG2 AP-2 cis-reporter, Attagene transcription factor profiling; actives raise or lower the signal
Method in brief: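 Multiplexed mRNA reporter assay in HepG2: cis-regulated units report endogenous factor activity after 24 h treatment. Fluorescence from capillary electrophoresis of RT-PCR products gives the signal, with DMSO as baseline.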

[8] = ATG_BRE_CIS: Attagene CIS-FACTORIAL HepG2 Assay for human Bone Morphogenetic Protein (BMP) Response Element (BRE) (AID 2282933); details: HepG2 BMP response element reporter, Attagene transcription factor profiling; actives raise or lower the signal
Method in brief: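 Endogenous transcription factor activity read in transiently transfected HepG2 cells after 24 h chemical exposure. Bidirectional curve fitting against DMSO; readout is reporter transcript level by RT-PCR with capillary electrophoresis of labelled products.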

[9] = molecular target: Retinoic acid receptor alpha (Homo sapiens) (UniProt P10276); test: ATG_DR5_RAR_CIS: Attagene CIS-FACTORIAL HepG2 Assay for human Retinoic Acid Receptor Alpha (RARE), DR5 submotif (AID 2282934); details: HepG2 Attagene cis-factorial RARE DR5 reporter, mRNA; actives raise or lower the signal;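 on AC50: reporter responds to endogenous RAR alpha beta and gamma in HepG2 not RARA alone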
Sequence of Retinoic acid receptor alpha (Homo sapiens) (P10276 whole entry, looked up): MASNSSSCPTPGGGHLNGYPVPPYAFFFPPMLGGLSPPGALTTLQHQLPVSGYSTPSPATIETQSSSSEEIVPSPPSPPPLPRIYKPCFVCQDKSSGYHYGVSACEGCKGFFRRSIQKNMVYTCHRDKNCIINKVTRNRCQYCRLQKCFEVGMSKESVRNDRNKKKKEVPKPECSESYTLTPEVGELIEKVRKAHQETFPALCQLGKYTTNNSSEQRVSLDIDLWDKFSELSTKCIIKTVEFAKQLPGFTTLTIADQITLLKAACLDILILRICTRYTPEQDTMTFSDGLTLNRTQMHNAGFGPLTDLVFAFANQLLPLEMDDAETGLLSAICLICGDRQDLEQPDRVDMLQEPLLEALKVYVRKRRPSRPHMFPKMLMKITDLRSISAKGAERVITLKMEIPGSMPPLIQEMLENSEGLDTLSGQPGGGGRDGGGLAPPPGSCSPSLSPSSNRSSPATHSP
Method in brief: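 After 24 h of chemical exposure, transiently transfected HepG2 cells were lysed for total RNA; the DR5-regulated reporter transcript was quantified via RT-PCR and capillary electrophoresis, with activity fitted bidirectionally against DMSO.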

[10] = molecular target: Transcription factor E2F1 (Homo sapiens) (UniProt Q01094); test: ATG_E2F_CIS: Attagene CIS-FACTORIAL HepG2 Assay for human E2F Transcription Factor 1 (AID 2282935); details: HepG2 Attagene cis-reporter, E2F reporter RNA transcripts; actives raise or lower the signal
Sequence of Transcription factor E2F1 (Homo sapiens) (Q01094 whole entry, looked up): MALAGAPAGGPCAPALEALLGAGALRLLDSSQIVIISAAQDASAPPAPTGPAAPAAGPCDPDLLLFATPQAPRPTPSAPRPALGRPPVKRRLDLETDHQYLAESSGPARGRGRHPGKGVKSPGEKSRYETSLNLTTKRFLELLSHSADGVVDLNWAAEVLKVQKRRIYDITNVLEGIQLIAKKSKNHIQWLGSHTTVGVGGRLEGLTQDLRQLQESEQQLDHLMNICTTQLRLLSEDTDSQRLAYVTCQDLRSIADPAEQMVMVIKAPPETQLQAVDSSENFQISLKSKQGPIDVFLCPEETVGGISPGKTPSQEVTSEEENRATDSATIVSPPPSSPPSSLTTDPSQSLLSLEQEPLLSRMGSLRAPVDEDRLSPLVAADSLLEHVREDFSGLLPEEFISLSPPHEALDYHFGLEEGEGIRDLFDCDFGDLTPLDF
Method in brief: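 Measures reporter transcript levels via RT-PCR with capillary electrophoresis detection in HepG2 cells harboring cis-regulated reporter units; 24 h post-dose; bidirectional curve fitting with DMSO as baseline.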

[11] = ATG_E_Box_CIS: Attagene CIS-FACTORIAL HepG2 Assay for human Enhancer Box (E-box) (AID 2282936); details: HepG2 E-box cis-reporter transcription, actives raise or lower the signal
Method in brief: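 First, HepG2 cells receive multiple cis-regulated reporter constructs by transient transfection. Next, chemicals are applied for 24 h. Finally, reporter mRNA is quantified via RT-PCR and capillary electrophoresis, with DMSO as baseline.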

[12] = ATG_M_61_CIS: Attagene CIS-FACTORIAL HepG2 Assay for M61 Transcription Factor (Internal Marker) (AID 2282937); details: HepG2 Attagene CIS-FACTORIAL M61 internal marker reporter; actives raise or lower the signal
Method in brief: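 Background-control endpoint: HepG2 cells with cis-regulated reporter constructs, 24 h exposure, reporter mRNA detected via fluorescent primer extension and capillary electrophoresis; values from bidirectional fitting with DMSO baseline.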

[13] = ATG_EGR_CIS: Attagene CIS-FACTORIAL HepG2 Assay for human Early Growth Response 1 (EGR1) (AID 2282938); details: HepG2 Attagene CIS-FACTORIAL EGR reporter mRNA; actives raise or lower the signal
Method in brief: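 Endpoint derived by bidirectional fitting versus DMSO vehicle. Method: cis-promoter reporter units transfected into HepG2, 24 h dosing, RNA isolation, RT-PCR with 6-FAM primer extension and HpaI digestion, then capillary electrophoresis fluorescence detection.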

[14] = ATG_M_19_CIS: Attagene CIS-FACTORIAL HepG2 Assay for M19 Transcription Factor (Internal Marker) (AID 2282939); details: HepG2 Attagene CIS-FACTORIAL M19 internal marker reporter; actives raise or lower the signal
Method in brief: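 Internal marker readout, fitted in both directions against DMSO, from HepG2 cells carrying transfected cis-element reporter constructs; RT-PCR and capillary electrophoresis of reporter mRNA after 24 h exposure.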

Measured: AC50

CCC[CH2][Sn]([CH2]CCC)([CH2]CCC)[CH2]CCC
active: [2] 5.44 µM | [4] 3.31 µM | [6] 7.55 µM | [7] 19.1 µM | [8] 5.89 µM | [9] 0.283 µM | [11] 14 µM | [13] 5.14 µM
inactive: [1] | [3] | [5] | [10] | [12] | [14]

O=c1[nH]c2ccccc2n1C1CCN(CCCC(c2ccc(F)cc2)c2ccc(F)cc2)CC1
active: [2] 5.75 µM | [3] 3.71 µM | [4] 5.83 µM | [9] 5.87 µM
inactive: all other assays above

C[CH2][Hg][S]c1ccccc1C(=O)O
active: [1] 2.94 µM | [2] 2.23 µM | [4] 5.13 µM | [7] 4.81 µM | [9] 1.11 µM | [11] 6.19 µM | [13] 3.71 µM
inactive: [3] | [5] | [6] | [8] | [10] | [12] | [14]

NNCCO
active: [5] 25.7 µM
inactive: all other assays above

Oc1c(Br)cc(Br)cc1Br
active: [5] 49.5 µM | [6] 27.7 µM | [8] 126 µM | [11] 30.4 µM | [13] 31.9 µM
inactive: all other assays above

C=CCc1ccccc1O
inactive: all assays above

Oc1cccc(-c2ccccc2)c1
active: [3] 67.7 µM | [6] 65.1 µM | [8] 73.5 µM
not listed: [13]
inactive: all other assays above

CC(c1ccc(O)cc1)c1ccc(O)cc1
inactive: all assays above

CN(C)[C@@H]1C(=O)C(C(N)=O)=C(O)[C@@]2(O)C(=O)C3=C(O)c4c(O)ccc(Cl)c4[C@@](C)(O)[C@H]3C[C@@H]12
active: [3] 25.9 µM | [6] 26.3 µM | [8] 30.3 µM
inactive: all other assays above

CC(C)[C@@H](Nc1ccc(C(F)(F)F)cc1Cl)C(=O)OC(C#N)c1cccc(Oc2ccccc2)c1 (some centres not stated)
not listed: [11]
inactive: all other assays above

C[C@@H]1O[C@@H](O[C@H]2C[C@@H](O)[C@]3(CO)[C@H]4[C@H](O)C[C@]5(C)[C@@H](C6=CC(=O)OC6)CC[C@]5(O)[C@@H]4CC[C@]3(O)C2)[C@H](O)[C@H](O)[C@H]1O
inactive: [3] | [5] | [8] | [10] | [12] | [14]
active: [1] 0.512 µM | [2] 0.0716 µM | [4] 0.207 µM | [6] 0.215 µM | [7] 0.119 µM | [9] 0.155 µM | [13] 0.0716 µM

Nc1nc(=S)[nH][nH]1
not listed: [8]
inactive: all other assays above

CN(C)c1ccc(N=O)cc1
active: [3] 7.81 µM | [4] 9.26 µM | [5] 8.04 µM | [11] 10.3 µM | [13] 13.5 µM
not listed: [10]
inactive: all other assays above

c1csc(-c2ccc(-c3cccs3)s2)c1
active: [4] 2.08 µM | [5] 0.739 µM | [6] 8.14 µM | [13] 3.02 µM
not listed: [10]
inactive: all other assays above

C#CCO
not listed: [10] | [13]
inactive: all other assays above

Nc1c(Oc2ccccc2)cc(O)c2c1C(=O)c1ccccc1C2=O
active: [5] 1.71 µM
not listed: [8] | [11] | [14]
inactive: all other assays above

O=C(NC(=O)c1c(F)cccc1F)Nc1ccc(Cl)cc1
active: [5] 19.6 µM
not listed: [10] | [11] | [14]
inactive: all other assays above

Nc1cccnc1
not listed: [10]
inactive: all other assays above
